This is an account of results in PubChem BioAssay (NCATS).

Records with an inconclusive call do not appear. Entries that show only a call come without a potency. Calls of active or inactive are those of the source. Calls come from the whole dose curve; as a rule, active = well fitted cell-killing curve with a large enough effect; inconclusive = small, poorly fitted or top-dose-only effect; inactive = flat fitted curve, though single readings scatter.

This assay in a line: qHTS of pediatric cancer cell lines to identify multiple opportunities for drug repurposing: Primary screen for DAOY cells (AID 1347090). Note: nearly all actives have a fitted effect of over 55% in size. The conditions noted are these: DAOY medulloblastoma viability, CellTiter-Glo luminescence, 48 h; series mostly up to 46 µM. The text has this: Drug repurposing or repositioning has been offered as a strategy for drug development in oncology programs. This approach has special potential for childhood cancers and other rare or orphan diseases, where the expected return on new drug development has been a disincentive to pharmaceuticals.
In this project we exploit the poly-pharmacology of drugs to discover new indications via phenotypic screening of a panel of 19 well-characterized cell lines derived from solid tumors seen in children and adolescents. The goal is to identify approved drugs with previously unrecognized anticancer properties that has the potential to reveal new mechanisms and biological processes involved in carcinogenesis or drug resistance. We employed a titration-based paradigm (quantitative high-throughput screening or qHTS), where all compounds were tested at multiple concentrations for their effect on cell viability. Concentration-response curves (CRCs) were derived directly from the primary screen, and both potency and efficacy values were used to identify compounds with robust bioactivity profiles. We screened the NIH Chemical Genomics Center (NCGC) Pharmaceutical Collection (NPC) and Mechanism Interrogation Plate (MIPE) small molecule collections of approved and investigational compounds against these cell lines; and measured metabolically active cells after 48 hours of compound treatment as a proxy for cell viability.
Assay Submitter: Nathalia J. Martinez, National Center for Advancing Translational Sciences, National Institutes of Health, Rockville, MD, USA; email: natalia.martinez@nih.gov
[1] Shen, M et al. Quantitative high-throughput phenotypic screening of pediatric cancer cell lines identifies multiple opportunities for drug repurposing. Oncotarget 2017 Dec 19;9(4):4758-4772. PMID 29435139.
The cells were obtained from University of North Carolina (UNC), Pediatric Preclinical Testing Program (PPT), and Coriell Institute (CI).
qHTS cell viability assay:
Cells were assayed in growth media at a density of 500-1,000 cells/well. Five microliters of cells were dispensed into 1,536-well, white, solid-bottom, TC-treated plates (Greiner Bio One) using a multidrop dispenser and incubated at 37 degrees C, 5% CO2, under a humidified atmosphere for 5 hours. Twenty-three nanoliters of compounds and controls (neutral control DMSO or positive control bortezomib at final concentration of 2.3 µM) were subsequently transferred by Kalypsys pintool. For primary screens, the MIPE collection was tested at 11-point dilutions (final concentrations range from 0.78 nM to 46 µM) and the NPC collection at 8-point dilutions (final concentrations range from 0.59 nM to 46 µM). Compounds tested in follow-up screens were assayed at 11-point dilutions. Cells were incubated for 48 hours, followed by addition of 3 uL of CellTiter-Glo (Promega). After a 15 min incubation at room temperature, samples were analyzed for luminescence intensity using a ViewLux High-throughput CCD imager equipped with clear filters.
Turning to `CCn1cc(C(=O)O)c(=O)c2cnc(N3CCNCC3)nc21`, the Potency result is “inactive”.

Regarding `O=C(O)[C@H](O)c1ccccc1`, the Potency entry is “inactive”.

Turning to `CN1CCOC(c2ccccc2)c2ccccc2C1` (stereo not given), the Potency result was “inactive”.

Turning to `CCC(=O)Nc1ccc(O)cc1`, the Potency entry is “inactive”.

Consider `O=C(O)c1ccccn1`, for which the Potency entry was “inactive”.

As for `CN(N=O)C(=O)N[C@@H]1[C@@H](O)[C@H](O)[C@@H](CO)O[C@@H]1O`, the Potency result is “inactive”.

Take `CC1(C)CO[C@@H](CC(=O)O)CN1`: the Potency entry was “inactive”.

As to `COc1cc2[nH]c(=O)[nH]c(=O)c2cc1OC`, the Potency result was “inactive”.

As to `Oc1ccc(C(O)CNCCCCCCNCC(O)c2ccc(O)c(O)c2)cc1O` (stereo not given), the Potency result is “inactive”.

Turning to `COc1ccc2[nH]c(S(=O)Cc3ncc(C)c(OC)c3C)nc2n1` (stereo not given), the Potency entry is “inactive”.

For the molecule `Cn1c(=O)c2c(ncn2CC2OCCO2)n(C)c1=O`, the Potency result was “inactive”.

In the case of `Cc1ncc([N+](=O)[O-])n1CC(O)CCl` (stereo not given), the Potency result was “inactive”.

`C[C@@H](O)[C@H](N)C(=O)O`: the Potency entry was “inactive”.

Turning to `O=C1NC(=O)[C@@]2(CCOc3ccc(F)cc32)N1`, the Potency result was “inactive”.

For `CC(C)(C)C(=O)NCCCC(=O)O`, the Potency entry is “inactive”.

`O=C(O)COc1nn(Cc2ccccc2)c2ccccc12`: the Potency result is “inactive”.

For the molecule `Cc1cccc(Nc2cc(Cl)nc(SCC(=O)O)n2)c1C`, the Potency entry was “inactive”.

For `Nc1cc(=O)[nH]c(N)n1`, the Potency result was “inactive”.

As for `Cc1cccc(C)c1NC(=O)CN(CC(=O)O)CC(=O)O`, the Potency result was “inactive”.

As for `CC1=C(/C=C/C(C)=C/C=C/C(C)=C/C(=O)O)C(C)(C)CCC1`, the Potency entry was “inactive”.

For the molecule `[O-][n+]1cccc(CO)c1`, the Potency result was “inactive”.

Regarding `CC1=C(CC(=O)O)c2cc(F)ccc2/C1=C\c1ccc(S(C)(=O)=O)cc1`, the Potency result is “inactive”.

For `CC(CN1c2ccccc2Sc2ccccc21)N(C)C` (stereo not given), the Potency entry was “inactive”.

As for `O=c1cc(CO)occ1O`, the Potency entry was “inactive”.

For `NCCNCCNCCNCCN`, the activity change, negative = cytotoxic is -7.74% [at 9.22 µM] (inactive).

With `CCN(CC)C(C)CN1c2ccccc2Sc2ccccc21` (stereo not given), the Potency entry is “inactive”.

As to `CC(=O)OCC(=O)[C@@]1(O)CC[C@H]2[C@@H]3CCC4=CC(=O)CC[C@]4(C)[C@H]3C(=O)C[C@@]21C`, the Potency result is “inactive”.

As for `CS(=O)(=O)c1ccc([C@@H](O)[C@@H](CF)NC(=O)C(Cl)Cl)cc1`, the Potency result was “inactive”.

As for `CC(C)(C(=O)O)c1ccc(C(O)CCCN2CCC(C(O)(c3ccccc3)c3ccccc3)CC2)cc1` (stereo not given), the Potency result was “inactive”.

Consider `Cc1cc2c(cc1S(N)(=O)=O)S(=O)(=O)CCC2`, for which the Potency result was “inactive”.

`NC(=O)N/N=C/c1ccc([N+](=O)[O-])o1`: the Potency entry was “inactive”.

As for `CCOC(=O)c1ccc(O)cc1`, the Potency result was “inactive”.

Consider `O=S(=O)(O)c1cc(I)c(O)c2ncccc12`, for which the Potency entry was “inactive”.

`Nc1ccc(S(=O)(=O)NC(=O)c2ccccc2)cc1`: the Potency entry is “inactive”.

`CCC(=O)c1ccc(O)cc1`: the Potency entry was “inactive”.

For `NC(CSCC(=O)O)C(=O)O` (stereo not given), the Potency entry was “inactive”.

In the case of `OCc1cc(C(O)CNCCCCCCOCCCCc2ccccc2)ccc1O` (stereo not given), the Potency result was “inactive”.

For the molecule `Nc1ccc(S(=O)(=O)Nc2nccs2)cc1`, the Potency entry was “inactive”.

For the molecule `CC(C)(C)NCC(O)COc1ccc(NC(=O)NC2CCCCC2)cc1` (stereo not given), the Potency entry is “inactive”.

Turning to `C[C@@H]1C[C@H]2[C@@H]3C[C@H](F)C4=CC(=O)C=C[C@]4(C)[C@@]3(F)[C@@H](O)C[C@]2(C)[C@@]1(O)C(=O)CO`, the Potency result was “inactive”.
